PubChem BioAssay AID743279 (National Center for Advancing Translational Sciences (NCATS), 2014)
Out of some 360,000 compounds screened, about 17,000 (4.7%) were called active. Not shown: some 5% with an inconclusive outcome. Shown is part of a subset that was picked to be rich in actives. Unmarked numbers belong to inactive results. Rule as the data show it: active = activity change below about -50%; inconclusive = mostly about -30% to -49%; inactive = weaker than that.

experiment: qHTS for Inhibitors of Inflammasome Signaling: IL-1-beta AlphaLISA Primary Screen; conditions: THP-1 LPS/ATP IL-1B secretion, 16 h; at 57.5 µM, stronger effect = lower value
Method in brief: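 Secreted IL-1B measured by AlphaLISA bead assay after 16 h compound exposure of THP-1 cells; compounds (final up to 57.5 uM) added 1 h before LPS (250 ng/mL) and ATP (1.25 mM) stimulation; lower signal means less secretion.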
% is scaled to controls: 0 for no effect and ±100 for the full control effect.

Q: With `O=C(NCC(=O)N1CCN(c2ccccc2F)CC1)c1cccs1` as the compound, how does the activity change read?
A: 16.6%

Q: Which activity change does the source give for `COc1ccc(NC(=O)COC(=O)C2COc3ccccc3O2)cc1` (stereo not given) here?
A: 8.76%

Q: Which activity change does the source give for `COc1ccc(CN(C)C(=O)c2cc(-c3ccc(C)cc3C)nc3ccccc23)c(OC)c1OC` here?
A: -84.9% (active)

Q: Which activity change does the source give for `COc1ccc(CNC(=O)Cc2ccc(-c3ccccc3)cc2)cc1OC` here?
A: 0.934%

Q: With `O=[N+]([O-])c1ccccc1OCCCCN1CCCCC1` as the compound, how does the activity change read?
A: 15.9%

Q: For `COc1ccc(-c2coc3c(C(=O)NC(C)C)cccc23)c(C)c1`, which activity change is on record?
A: -10.6%

Q: Which activity change does the source give for `Clc1cccc(-c2nc(NCC3CCCO3)c3ccccc3n2)c1` (stereo not given) here?
A: -76.8% (active)

Q: For `COc1ccccc1/C=C/C=N/n1c(-c2ccc(Cl)cc2Cl)n[nH]c1=S`, which activity change is on record?
A: 0%

Q: For `O=C(Nc1ccncc1)c1ccc(Cl)c([N+](=O)[O-])c1`, which activity change is on record?
A: -64.8% (active)

Q: For `OCCNc1nc2ccccc2n1-c1ncnc2sc3c(c12)CCC3`, which activity change is on record?
A: 20.3%

Q: For `CC1(Oc2cccc(F)c2)CCN(Cc2ccccc2OC(F)F)C1` (stereo not given), which activity change is on record?
A: 29.5%

Q: For `Nc1cccc(-c2cncc(N3CCN(Cc4ccccn4)CC3)n2)c1`, which activity change is on record?
A: -1.3%

Q: Which activity change does the source give for `COc1ccc(CCNC(=O)CN(c2ccccc2)S(=O)(=O)c2ccccc2)cc1` here?
A: 15.3%

Q: Which activity change does the source give for `O=C(/C=C(O)/C=C/c1ccc(O)cc1)/C=C/c1ccc(O)cc1` here?
A: -22.4%

Q: For `Cc1cc(C)c2cc(CN(Cc3nnnn3Cc3ccc(F)cc3)C3CCCC3)c(=O)[nH]c2c1`, which activity change is on record?
A: 7.62%

Q: With `Cc1ccc(N(Cc2cc(=O)[nH]c3ccccc23)C(=O)CCl)cc1` as the compound, how does the activity change read?
A: -99.5% (active)

Q: Which activity change does the source give for `CN(CC(=O)Nc1c(Cl)cccc1Cl)C(=O)CNC(=O)C1CCCCC1` here?
A: inactive

Q: Which activity change does the source give for `CCOC(=O)C(Cc1ccc(N)cc1)N1C(=O)c2ccccc2C1=O` (stereo not given) here?
A: 12.1%

Q: For `Cc1cccc(NC(=O)CSc2nc3[nH]ncc3c(=O)[nH]2)c1`, which activity change is on record?
A: 9.71%

Q: For `N#Cc1cc([N+](=O)[O-])ccc1NCC1CCCO1` (stereo not given), which activity change is on record?
A: 16.2%

Q: With `CCCOc1ccc(NC(=O)C2CCCNC2=O)cc1` (stereo not given) as the compound, how does the activity change read?
A: -6.06%

Q: For `COC(=O)c1ccc(NCc2cc(O)ccc2O)cc1`, which activity change is on record?
A: -110% (active)

Q: With `COc1cc(C(=O)NCc2nnc(SCC(=O)c3ccc(Cl)cc3)o2)cc(OC)c1OC` as the compound, how does the activity change read?
A: 9.13%

Q: Which activity change does the source give for `CCOc1ccc(NC(=O)COc2ccc(S(=O)(=O)N3CCCC3)cc2)cc1` here?
A: 5.76%

Q: Which activity change does the source give for `CCC(C)C1(C2CCCC2)NC(=O)NC1=O` (stereo not given) here?
A: -5.19%

Q: Which activity change does the source give for `O=C(c1ccccc1)c1ccc(C(=O)N2CCN(c3ccccc3)CC2)cc1` here?
A: -8.14%

Q: With `COc1cccc(-n2cc(C(=O)O)c3ccccc3c2=O)c1` as the compound, how does the activity change read?
A: -59.6% (active)

Q: For `CC(C)C[C@H]1CNC(=S)N1C[C@H]1CCCN1C[C@H](Cc1ccc(O)cc1)N1C[C@H](Cc2ccc(O)cc2)N(CC2CCCCC2)C1=S`, which activity change is on record?
A: -11.2%

Q: With `CCOc1ccc(C(=O)Nc2ccncc2)cc1` as the compound, how does the activity change read?
A: -73.6% (active)

Q: With `CCC1C=C(c2ccccc2)C=CN=C1N(CC)CC` (stereo not given) as the compound, how does the activity change read?
A: -9.78%

Q: For `O=C1NC[C@H](CCCCN2C[C@H](Cc3ccccc3)N(Cc3ccccc3)C(=O)C2=O)N(CCc2ccc(O)cc2)C1=O`, which activity change is on record?
A: 0%

Q: With `CN1CCN(CCC(=O)N/N=C/C=C2\N(C)c3ccccc3C2(C)C)CC1` as the compound, how does the activity change read?
A: 10.2%

Q: Which activity change does the source give for `CC(=O)Nc1cccc(-c2csc(Nc3cccc(C)n3)n2)c1` here?
A: -56.6% (active)

Q: With `C=CCC[C@H](Cc1ccc(F)cc1)C(=O)OC[C@H](C)NC(=O)[C@H](CC=C)CC(=O)N(CCO)Cc1ccccc1` as the compound, how does the activity change read?
A: -17.2%

Q: For `CCCOc1ccc(F)cc1-c1cc(C(=O)Nc2ccc(F)cc2)[nH]n1`, which activity change is on record?
A: 3.22%

Q: Which activity change does the source give for `COc1cccc(C(=O)OCC(=O)c2[nH]c(C)c(C(C)=O)c2C)c1` here?
A: 12.1%

Q: Which activity change does the source give for `CCn1nc(C)c(CN2CCN(Cc3ccc(OC)c(C)c3C)C(CCO)C2)c1C` (stereo not given) here?
A: 9.61%

Q: Which activity change does the source give for `COC(=O)c1sc2[nH]c(=S)n(N)c(=O)c2c1C` here?
A: 6.13%

Q: With `C=CCCC(=O)N1C[C@H]2CON(C)[C@H]2C[C@H]1c1cccc(Nc2ccccc2)c1` as the compound, how does the activity change read?
A: -2.63%

Q: With `Cc1nn(-c2ccccc2)c(C)c1/C=C/C(=O)OC(C)C(N)=O` (stereo not given) as the compound, how does the activity change read?
A: 9.76%

Q: With `COc1ccc(-c2nc(N)ncc2-c2ccc(Cl)cc2)c(O)c1` as the compound, how does the activity change read?
A: -11.3%

Q: Which activity change does the source give for `Nc1nc(CSc2nnnn2-c2ccccc2)nc(Nc2ccccc2)n1` here?
A: -29.1%

Q: For `Cc1ccc(S(=O)(=O)N2CCOCC2)cc1NC(=O)CSc1nnc(N)s1`, which activity change is on record?
A: 18.9%

Q: Which activity change does the source give for `CCN(CCCNC(=O)CCn1c(=O)[nH]c2ccsc2c1=O)c1ccccc1` here?
A: -7.98%

Q: Which activity change does the source give for `C=CS(=O)c1sc(Cl)c(N2CCOCC2)c1[N+](=O)[O-]` (stereo not given) here?
A: -104% (active)
